Test results: PMC4336329 (PLoS ONE, 2015)
In all, about 310,000 compounds went through this assay and about 14,000 (4.5%) showed an effect of 50% or more. The effect is printed as a negative number. What follows is part of a selection rich in strong results, with near analogues and random picks from the rest.

molecular target: human ether-à-go-go-related gene (hERG) potassium channel (human, UniProt Q12809); assay: primary screen, population patch clamp on CHO cells stably expressing hERG; higher = less effect of the substance
Sequence (Q12809 whole entry, looked up): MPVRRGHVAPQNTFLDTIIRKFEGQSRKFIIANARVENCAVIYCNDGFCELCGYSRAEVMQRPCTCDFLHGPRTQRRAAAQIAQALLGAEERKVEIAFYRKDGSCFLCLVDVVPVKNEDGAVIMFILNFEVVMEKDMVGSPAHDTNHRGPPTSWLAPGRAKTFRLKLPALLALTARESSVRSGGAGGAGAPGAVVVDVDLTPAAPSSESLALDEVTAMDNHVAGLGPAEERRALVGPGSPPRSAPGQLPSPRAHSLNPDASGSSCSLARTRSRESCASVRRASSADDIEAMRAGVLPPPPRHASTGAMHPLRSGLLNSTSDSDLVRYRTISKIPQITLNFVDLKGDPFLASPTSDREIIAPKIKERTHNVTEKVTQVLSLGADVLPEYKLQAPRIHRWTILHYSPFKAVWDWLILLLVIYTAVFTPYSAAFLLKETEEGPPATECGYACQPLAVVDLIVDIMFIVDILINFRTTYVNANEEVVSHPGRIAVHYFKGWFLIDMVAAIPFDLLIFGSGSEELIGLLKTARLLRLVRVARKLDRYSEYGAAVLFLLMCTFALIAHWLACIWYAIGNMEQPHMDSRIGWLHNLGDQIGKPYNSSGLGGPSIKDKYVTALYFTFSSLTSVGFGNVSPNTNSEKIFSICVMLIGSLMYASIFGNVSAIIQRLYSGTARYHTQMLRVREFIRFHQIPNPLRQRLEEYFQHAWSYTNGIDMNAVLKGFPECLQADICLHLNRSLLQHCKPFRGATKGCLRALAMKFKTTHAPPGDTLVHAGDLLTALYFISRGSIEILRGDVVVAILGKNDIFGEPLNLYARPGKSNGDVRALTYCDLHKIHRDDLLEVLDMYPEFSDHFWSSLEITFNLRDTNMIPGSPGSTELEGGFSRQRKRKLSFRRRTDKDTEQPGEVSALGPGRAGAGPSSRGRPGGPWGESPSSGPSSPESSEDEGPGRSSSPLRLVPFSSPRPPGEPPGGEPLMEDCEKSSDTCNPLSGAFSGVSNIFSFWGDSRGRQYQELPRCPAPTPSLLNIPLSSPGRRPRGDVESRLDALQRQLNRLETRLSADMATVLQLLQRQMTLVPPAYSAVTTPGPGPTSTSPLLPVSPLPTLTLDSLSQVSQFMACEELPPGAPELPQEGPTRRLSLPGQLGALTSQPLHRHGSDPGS
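Note: peak tail current of the secondary pulse compared with the same well before compound.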

SMILES | hERG current change (%, negative = inhibition) at 10uM [%]
CCOc1ccc(C(=O)Nc2c3c(nn2-c2ccc(F)cc2)CS(=O)C3)cc1 (stereo not drawn) | -1.14
COc1cnc(-c2ccccc2)nc1Oc1ccccc1C | -4.2
Cc1ccc(CN(CC(=O)NCc2ccccn2)S(=O)(=O)c2ccccc2)cc1 | -23.9
O=C(Nc1ccccc1N1CCCC1)c1cccc(F)c1 | 6.24
Cc1c(CN2CCCC(C(=O)c3cccc(Cl)c3)C2)c(=O)n(-c2ccccc2)n1C (stereo not drawn) | -24
Cc1ccc(C(C)C)c(O)c1 | 19.7
CCOc1cc2sc(N3CCC(C(=O)NCCCN4CCCC4=O)CC3)nc2cc1Br | -60.5
OCCOc1ccc(CN2CCN(CCCc3ccccc3)C(CCO)C2)cc1 (stereo not drawn) | -63.3
CCOC(=O)N1CCN(S(=O)(=O)c2c[nH]c(C(=O)OC)c2)CC1 | 12
CCCN(CC1CC1)C(=O)COC(=O)c1[nH]c(C)c(C(=O)OCC)c1C | -5.5
Cc1cccnc1NC(=O)c1ccc(Cl)c(S(=O)(=O)N2CCCCC2)c1 | -21.7
O=C(NCCCN1CCOCC1)/C(=C/c1cccs1)NC(=O)c1ccccc1 | -21.8
O=C(NCCCN1CCN(CCCNC(=O)c2ccc(F)cc2)CC1)c1ccc(F)cc1 | -51.1
CN(CCn1ccnc1)Cc1cn(-c2ccccc2)nc1-c1ccc2c(c1)OCO2 | -62.9
Cc1ccc(CN2CCCC(C(=O)c3ccc4c(c3)OCO4)C2)cc1C (stereo not drawn) | -64.6
Cc1ccc(C)c(OCc2cc(C(=O)N3CCN(C(=O)c4ccco4)CC3)no2)c1 | -10.7
CC(=O)N1CCN(C(=O)c2cc3ccccc3o2)CC1 | 20.1
Cc1cc(NC(=O)CSc2nc3sc4c(c3c(=O)n2C)CCCC4)no1 | 7.47
CCCCn1c(SCC(=O)NC2CCS(=O)(=O)C2)nnc1-c1ccc(OC)cc1 (stereo not drawn) | -4.68
COc1ccc(C)cc1NC(=O)CSc1ccc(Cl)cc1 | 11.1
O=C(c1ccncc1)N1CCN(S(=O)(=O)c2ccccc2Br)CC1 | 4.86
COc1cccc(-c2ccc(NC(=O)C3CCCN(Cc4cc(C)[nH]n4)C3)cc2)c1 (stereo not drawn) | -36.5
COc1ccc(OC)c(-n2nnnc2SCC(=O)NCCc2ccccc2)c1 | -20.3

SMILES | hERG current change (%, negative = inhibition) at 10uM [%]
O=C(Nc1cccc(O)c1)C1CC(c2c(F)cccc2Cl)=NO1 (stereo not drawn) | -15.6
c1ccc2nc3c(nc2c1)OCC1CCCCN31 (stereo not drawn) | -14.2
CCN(CC)S(=O)(=O)c1ccc(NC(=O)Cn2cnc3ccccc3c2=O)cc1 | -32.8
Cn1nc(C(F)(F)F)c(-c2cccc(C(F)(F)F)c2)c1NC(=O)c1ccco1 | -66.6
CSc1ncccc1C(=O)OCC(=O)Nc1ccc2c(c1)CCC2 | 9.67
O=C(NCCc1csc(-c2cccnc2)n1)c1cccc(Cl)c1 | -17.7
CCN(C(=O)COC(=O)c1ccccc1Nc1cccc(C)c1C)C1CCS(=O)(=O)C1 (stereo not drawn) | 2.59
Cc1oc(-c2ccc(Cl)cc2)nc1CS(=O)CC(=O)NCCCN1CCN(Cc2ccccc2)CC1 (stereo not drawn) | -62.1
Cc1nc2oc3c(NCC4CCCO4)ncnc3c2c2c1COC(C)(C)C2 (stereo not drawn) | -16.6
Cc1cccc(NC(=O)CCS(=O)(=O)c2cccc3nonc23)c1C | 7.7
O=c1[nH]c(CN2CCN(S(=O)(=O)/C=C/c3ccccc3)CC2)nc2ccccc12 | -66.5
O=C(N/C(=C\c1ccccc1)C(=O)N1CCOCC1)c1ccc(Br)o1 | 3.18
C=CCSc1nc2sc3c(c2c(=O)[nH]1)CCC3 | 2.84
C=CCNc1sc(C(=O)C(C)(C)C)c(N)c1C#N | 5.11
O=c1cc(CN2CCN(Cc3ccccc3)CC2)c2cc3c(cc2o1)CCC3 | -51
CC(NC(=O)Cc1cccs1)c1ccccc1 (stereo not drawn) | 24.5
COc1c(C)cccc1C(=O)NCc1ccc2c(c1)OCO2 | -2.64
COc1cc(Cl)c(C)cc1NC(=O)c1cc(S(=O)(=O)N(C)C)ccc1N1CCCC1 | -51.8
Cc1ccc2nc(N(CCN(C)C)C(=O)c3ccc4c(c3)OCCO4)sc2c1.Cl | -44.6
O=C(Nc1nnc(SCc2ccccc2Cl)s1)c1cccc([N+](=O)[O-])c1 | -3.26
CCOC(=O)c1c(NC(=O)CSc2nc3ccccc3o2)sc(C)c1C | 19.4
Cc1ccc(S(=O)(=O)N2CCN(S(=O)(=O)N3CCCCC3)CC2)c(C)c1 | -6.97
